This is a sample that favours compounds with a hit; in the whole collection about 3.8% have one here.
Nrf2 ARE act – Nrf2 pathway activation | AREc32 ARE-luciferase reporter (MCF7-derived line), luminescence, 24 h | Potency, µM (highest dose often 46.1 µM), inactives show at the highest dose activation, usual class: activators | actives 0.31% (n = 410,000) | AID 624171; note: % of control where 0% means no effect; nearly all actives have a fitted effect of over 65% in size
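Steps: seed AREc32_Fluc cells (1000/well, 5% FBS OPTI-MEM); incubate overnight at 37 deg C; add 23 nL compound; incubate 24 hr; add Steady-Glo; hold 30 min RT; read luminescence.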
A549 tox – counter-screen for Nrf2 inhibitors: cytotoxicity in A549 cells. AID 504648. A549 ARE-Fluc cells, CellTiter-Fluor viability, 18-24 h. Potency, µM (titrated, usually from 46 µM), for inactives: at the highest dose activity change, negative = cytotoxicity, actives largely listed as inhibitors. actives 0.16% (n = 390,000); note: % is set by controls: 0 for no effect and ±100 for the full control effect
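Cytotoxicity counterscreen: CellTiter-Fluor fluorescence was measured in A549 ARE_Fluc cells after 18-24 h of compound exposure in a concentration series. The subsequent BugLite luminescent read reports ARE-luciferase activity.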
ELG1 DNA repair – blocks ELG1-dependent DNA repair in HEK293T cells; actives 2.3% (n = 330,000); AID 504467; Potency, µM (series often up to 46.1 µM), for the others: at the highest dose activity change, negative = inhibition, hits mostly inhibitors; HEK293T ELG1-luciferase reporter, luminescence, 16 h; DNA damage induced by 5-fluorouridine; note: % is set by controls: 0 for no effect and ±100 for the full control effect; nearly all actives have a fitted effect of over 55% in size
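DMSO vehicle served as the neutral condition. Each well held 2,000 cells given 5-fluorouridine plus compound; after 16 hr at 37 °C/5% CO2, ONE-Glo was added and luciferase measured 30 min later.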
mIDH1 inhibitor – blocks human mutant IDH1 R132H enzyme | O75874 | IDH1-R132H enzyme, NADPH consumption, diaphorase/resazurin fluorescence | Potency, µM (top dose mostly 76.6 µM), for inactives: top-dose activity change, negative = inhibition, usual class: inhibitors | actives 0.093% (n = 390,000) | AID 602179; note: % is set by controls: 0 for no effect and ±100 for the full control effect; nearly all actives have a fitted effect of over 65% in size
Target sequence (O75874 whole entry R132H, stated change not applied): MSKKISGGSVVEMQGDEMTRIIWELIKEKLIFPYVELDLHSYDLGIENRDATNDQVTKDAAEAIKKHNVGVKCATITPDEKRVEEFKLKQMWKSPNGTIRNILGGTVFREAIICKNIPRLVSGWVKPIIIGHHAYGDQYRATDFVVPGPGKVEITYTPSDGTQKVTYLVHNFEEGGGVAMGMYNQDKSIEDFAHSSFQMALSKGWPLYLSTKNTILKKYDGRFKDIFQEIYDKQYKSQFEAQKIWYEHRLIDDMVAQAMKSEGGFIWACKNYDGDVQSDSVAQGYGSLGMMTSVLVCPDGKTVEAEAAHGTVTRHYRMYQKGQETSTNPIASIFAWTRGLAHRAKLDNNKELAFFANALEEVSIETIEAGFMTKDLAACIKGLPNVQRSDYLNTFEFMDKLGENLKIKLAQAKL
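IDH1-R132H (0.5 ug/mL) preincubated 30 min with compound, then NADPH (0.016 mM) and alpha-KG (2 mM) added; 80 min at RT, pH 7.5. Remaining NADPH coupled via diaphorase/resazurin to fluorescence (540/590 nm); concentration-response curves normalized to no-enzyme control.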
Nrf2 block – blocks Nrf2 signaling; A549 ARE-Fluc reporter, luciferase luminescence, 18-24 h; Potency, µM (doses to about 46 µM), for the others: top-dose activity change, negative = inhibition, hits mostly inhibitors; actives 2.1% (n = 360,000); note: % is set by controls: 0 for no effect and ±100 for the full control effect; nearly all actives have a fitted effect of over 60% in size
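Nrf2 activity is the BugLite luminescence, read 15 min after reagent at room temperature, following CellTiter-Fluor cytotoxicity readout (30 min, 37C). Compound titrations were applied for 18-24 h to 5000 A549 ARE_Fluc cells/well in 5% FBS OPTI-MEM.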
Active calls of the source: *; ? = inconclusive; nt = no result shown; [ ] = another dose, or the depositor's remark. Calls come from the whole dose curve; as a rule, active = well fitted curve in the direction sought with a large enough effect; inconclusive = small, poorly fitted or top-dose-only effect, or another doubt; inactive = no such curve, though single readings can be large; an effect the other way counts as inactive or inconclusive. Potency is the fitted concentration of half-maximal effect.

SMILES	Nrf2 ARE act	A549 tox	ELG1 DNA repair	mIDH1 inhibitor	Nrf2 block
Cc1csc(-c2ccc3cc(Cl)cc(Cl)c3n2)n1	2.51µM*	nt	nt	nt	nt
Cc1cc(C)c(C(=O)NC2CCCc3c2cnn3-c2cccc(C)c2C)o1 (stereo not given)	0.3%	-12.7%	12.3%	-9.8%	?
CO/N=C/c1ccc(N2CCN(C(=O)c3ccc(F)cc3)CC2)c([N+](=O)[O-])c1	-0.4%	-25.2%	?	8.4%	10.3µM*
CCOC(=O)c1c(NC(=O)COc2cccc3c2CCN(C)C3=O)sc2c1CCC2	0.3%	-10.9%	18.4µM*	-11.5%	?
COc1cccc(Cn2c(C3CC3)nc3ccc(NC(=O)c4ccco4)cc3c2=O)c1	nt	nt	23.1µM*	nt	nt
Cc1ccc(NC(=O)N(CCCN2CCOCC2)Cc2cc3cc4c(cc3[nH]c2=O)OCO4)cc1	6.7%	8.9%	21.0%	5.9%	7.9%
CCCCn1c(NC(=O)c2ccccc2)c(C#N)c2nc3ccccc3nc21	0.4%	-6.1%	8.2µM*	6.8%	?
COc1ccc(-c2cc(C(=O)N3CCN(c4ccccc4)CC3)c3ccccc3n2)cc1OC	4.4%	-8.7%	16.4µM*	3.0%	nt
Oc1ccc(Cl)cc1C1C=C(c2ccc3c(c2)OCO3)NC(c2cc(Br)ccc2F)N1 (stereo not given)	nt	1.4%	nt	nt	-19.8%
COC(=O)c1ccc(-c2ccc([C@H]3[C@H]4C=CC[C@@H](C)[C@@H]4C(=O)N3Cc3ccccc3)c(F)c2)cc1	3.9%	-10.6%	-23.0%	3.6%	23.1µM*
CN1CCN(Cc2nc3ccccc3c(=O)n2Cc2nc(-c3cccc([N+](=O)[O-])c3)cs2)CC1	28.3%	?	?	1.2%	-12.3%
Cc1cccc(N2CCN(S(=O)(=O)c3nnc(NC(=O)c4ccc(Cl)cc4)s3)CC2)c1	-0.5%	-10.0%	nt	25.5%	24.0%
CC(=O)c1c(C)[nH]c(C(=O)Nc2nc(-c3ccc(Cl)cc3)cs2)c1C	0.7%	1.3%	?	-0.6%	?
Clc1nnc(N2CCCCC2)c2ccccc12	-0.5%	0.9%	?	16.2%	16.4µM*
Nc1ncccc1OCc1cccc(C(F)(F)F)c1	0.2%	?	?	3.4%	16.4µM*
CCCOc1ccc(/C=N/NC(=O)CN2CCCCC2)cc1OCC	3.4%	13.9%	-0.4%	-1.6%	-5.1%
O=C(CN1CCN(c2ccc(O)cc2)CC1)Nc1cc(S(=O)(=O)N2CCCCC2)ccc1Cl	1.0%	-23.6%	16.4µM*	3.8%	?
O=C(Cc1ccc(F)cc1)Nc1nc(-c2ccc(F)c(F)c2)cs1	9.0%	-29.1%	-1.6%	-0.9%	23.1µM*
CCOC(=O)c1cnc2c(Cl)cc(Cl)cc2c1NCCOCCO	-0.5%	-9.7%	18.4µM*	5.9%	-15.7%
COc1cc(/C=N/NC(=O)c2ccc(CSc3nc4ccccc4[nH]3)cc2)cc(OC)c1OC	0.2%	-0.4%	7.31µM*	-1.1%	?
Cc1ccccc1CN1C(=O)/C(=C\c2ccc(C(=O)NCCN3CCOCC3)cc2)Sc2ccccc21	-0.3%	1.7%	?	1.5%	-22.0%
COc1cccc(Nc2ccc([N+](=O)[O-])c3nonc23)c1	6.9%[9.22 µM]	18.4µM*	?	-12.0%	?
COc1ccc(OC)c(NC(=O)CN2CCCN(Cc3ccccc3Cl)S2(=O)=O)c1	0.3%	-0.1%	nt	8.0%	-8.0%
COc1cccc(NC(=O)c2ccc3c(c2)CCN3S(C)(=O)=O)c1	4.2%	3.4%	16.6%	9.2%	20.2%
O=C(CNCc1ccccc1Cl)Nc1cc(S(=O)(=O)N2CCOCC2)ccc1Cl	7.5%	-13.3%	?	8.6%	16.4µM*
SMILES	Nrf2 ARE act	A549 tox	ELG1 DNA repair	mIDH1 inhibitor	Nrf2 block
Cc1ccccc1Cn1c(CN2CCc3ccccc3C2)nc2c1c(=O)n(C)c(=O)n2C	0.8%	0.7%	13µM*	0.5%	-8.3%
Cn1c(N)c(C(=O)COC(=O)C2(c3ccc(Cl)cc3)CCCC2)c(=O)n(C)c1=O	0.1%	?	?	0.2%	18.4µM*
COc1ccc(-c2csc(NC(=O)c3c(C)noc3C)n2)cc1OC	-0.7%	nt	nt	4.6%	nt
O=C(CSc1nc(-c2cccs2)nc2cc(=O)[nH]n12)Nc1cccc(C(F)(F)F)c1	?	3.3%	nt	-23.1%	?
O=c1c2ccccc2nc2n1-c1ccccc1CCC2	0.1%	-16.1%	8.4%	-2.0%	-4.4%
COc1ccc(-c2nnc(-c3ccccc3)o2)cc1OC	5.9%	-0.2%	?	-5.8%	?
Clc1cccc(-n2ncc3c(NC4CCCCC4)ncnc32)c1	-0.7%	-3.9%	nt	22.4%	nt
Cn1cc([N+](=O)[O-])c(C(=O)Nc2nc(-c3ccc(Cl)cc3)cs2)n1	?	?	2.06µM*	9.0%	nt
COc1ccc(C(=O)NNC(=S)NC(=O)c2cc(-c3ccccc3)nc3ccccc23)cc1	20.9%	?	-4.1%	0.0%	18.4µM*
Cc1cc(-n2c(C)nc3ccccc3c2=O)ccc1NC(=O)c1ccc(C)c([N+](=O)[O-])c1	0.6%	1.7%	nt	6.6%	nt
Cc1cc(C)n(C(=O)/C(C#N)=N\Nc2ccccc2[N+](=O)[O-])n1	0.4%	-4.8%	-0.7%	3.5%	?
Cc1cc(NC(=O)CCSc2nc(-c3ccco3)cc(C(F)(F)F)n2)n(-c2ccccc2)n1	4.1%	-1.5%	25.9µM*	-3.1%	?
Cc1onc(-c2ccccc2Cl)c1C(=O)OCC(=O)Nc1cccc(S(=O)(=O)N(C)C)c1	2.6%	1.1%	16.4µM*	-9.0%	?
COc1cc(CCC(C)=O)ccc1OC(=O)c1c(F)cccc1Cl	4.1%	-0.3%	?	10.2%	?
Cc1cccc(NC2=CC(c3cccc(Br)c3)N(c3cccc(C)c3)C2=O)c1 (stereo not given)	3.5%	1.7%	nt	2.8%	?
CC(C)c1ccc(NC(=O)COC(=O)c2nn(C)c(=O)c3ccccc23)cc1	0.7%	3.7%	4.1%	0.8%	?
CCOc1ccc(C(=O)NCCn2cc(SCC(=O)Nc3ccccc3)c3ccccc32)cc1	3.0%	-10.2%	nt	-8.7%	?
CCOC(=O)N1CCN(C(=O)C2CCCN(Cc3nc(-c4ccc(Cl)cc4)oc3C)C2)CC1 (stereo not given)	5.4%	-7.9%	4.61µM*	16.0%	?
O=C(CSc1ncnc2[nH]ncc12)Nc1nc(-c2ccc(F)c(F)c2)cs1	6.8%	7.1%	?	1.5%	6.51µM*
CCOC(=O)c1[nH]c2ccccc2c1NC(=O)c1ccc(Br)o1	4.4%	?	23.1µM*	2.7%	?
O=C(CNC(=O)C1CCCCC1)OCC(=O)c1ccc(-c2ccccc2)cc1	nt	-2.0%	nt	nt	8.0%
COc1ccccc1C(=O)Nc1nnc(SCc2cc(=O)c3cc(Cl)ccc3[nH]2)s1	4.7%	-10.7%	nt	9.6%	nt
Cc1ccccc1C(=O)Nc1cccc(NC(=O)c2ccc(-c3ccc(Br)cc3)o2)c1	0.4%	-16.9%	9.2µM*	1.5%	-29.2%
COC(=O)c1ccccc1NC(=O)C1=CC(c2ccc(C)cc2)=NS(=O)(=O)N1C	0.1%	-11.5%	nt	0.4%	18.4µM*
